Hits are enriched below; roughly 7.4% of the tested compounds scored in any of these assays.
FLuc counter – counter-screen for miR-21 project: firefly luciferase inhibitors or activators; AID 588342; purified FLuc, Km substrates, luminescence inhibition; P08659; actives 6.9% (n = 360,000); Potency, µM (titrated, usually from 57.5 µM), hits mostly inhibitors; further: nearly all actives have a fitted effect of over 55% in size
Target sequence (P08659 whole entry, looked up): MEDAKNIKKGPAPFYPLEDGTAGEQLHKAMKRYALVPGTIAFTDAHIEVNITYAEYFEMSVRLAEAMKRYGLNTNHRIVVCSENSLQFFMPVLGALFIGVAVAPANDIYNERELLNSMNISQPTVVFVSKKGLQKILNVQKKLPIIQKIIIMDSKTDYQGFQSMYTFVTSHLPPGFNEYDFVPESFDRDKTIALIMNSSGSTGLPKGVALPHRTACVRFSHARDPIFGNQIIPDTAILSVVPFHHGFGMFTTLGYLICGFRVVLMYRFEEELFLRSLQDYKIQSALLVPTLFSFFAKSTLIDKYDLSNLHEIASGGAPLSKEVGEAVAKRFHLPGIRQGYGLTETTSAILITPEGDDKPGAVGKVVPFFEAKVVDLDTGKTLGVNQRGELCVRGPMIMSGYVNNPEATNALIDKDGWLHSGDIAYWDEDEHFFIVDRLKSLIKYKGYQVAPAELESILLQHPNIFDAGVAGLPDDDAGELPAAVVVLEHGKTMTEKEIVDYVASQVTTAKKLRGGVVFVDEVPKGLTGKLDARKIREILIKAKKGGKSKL
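Purified P. pyralis luciferase (10nM final) with 10uM D-luciferin and 10uM ATP (Km levels) in 50mM Tris acetate pH 7.5, 10mM Mg acetate, 0.01% Tween-20, 0.05% BSA; qHTS 6-point titration, ~60 µM downward; luminescence read.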
Rab9 promoter act – Rab9 promoter activation; Potency, µM (titrated, usually from 9.22 µM), usual class: activators; actives 2.8% (n = 320,000); Huh7 Rab9 promoter-luciferase reporter, luminescence, 24 h; further: nearly all actives have a fitted effect of over 60% in size
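Quantitative HTS format; Huh7 Rab9-luciferase reporter cells (1500/well) receive compound 2 h post-plating, incubate 24 h at 37 °C, then get luciferase reagent for 10 min before luminescence reading.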
NPC1 prom act – NPC1 promoter activation | actives 2.4% (n = 320,000) | Potency, µM (top dose mostly 9.22 µM), most hits filed as activators | Huh7 NPC1 promoter luciferase reporter, 24 h; further: nearly all actives have a fitted effect of over 60% in size
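Readout is luciferase luminescence, reflecting NPC1 promoter activation in stably transfected Huh7 cells after 24 h compound exposure at 37 °C in reduced-serum medium with 10% FBS.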
SMN2 splice enh – enhancers of SMN2 splice variant expression; HEK293 SMN2-luciferase splicing reporter, luminescence, 30-36 h; Potency, µM (top dose mostly 46.1 µM), most hits filed as activators; actives 2.8% (n = 210,000); AID 1458; further: nearly all actives have a fitted effect of over 55% in size
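qHTS luciferase splicing reporter: luminescence rises when SMN2 exon 7 is included in transfected HEK293 cells. Compound exposure lasted 30-36 h at 37C, with 4.5 mM final sodium butyrate as control, followed by a ONE-Glo read.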
ELG1 genotox – genotoxicity induction in ELG1-luciferase HEK293T cells | HEK293T ELG1-luciferase reporter, luminescence, 16 h | Potency, µM (highest dose often 46 µM), most hits filed as activators | actives 1.3% (n = 330,000); further: nearly all actives have a fitted effect of over 60% in size
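Luminescence read-out: rising ELG1-luciferase signal, reflecting elevated ELG1 protein under genetic stress, flags genotoxic compounds. Cells were treated for 16 hr at 37 °C before ONE-Glo detection.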
A number is an active result; 0 = inactive; ? = inconclusive; - = no result shown; [ ] = remark or other dose. The call rests on the fitted dose curve; in most records, active means well fitted curve in the direction sought with a large enough effect; inconclusive means small, poorly fitted or top-dose-only effect, or another doubt; inactive means no such curve, though single readings can be large; an effect the other way counts as inactive or inconclusive.

SMILES	FLuc counter	Rab9 promoter act	NPC1 prom act	SMN2 splice enh	ELG1 genotox
Cc1ccc(OCCCN2CCOCC2)c([N+](=O)[O-])c1	21µM	?	?	?	?
COC(=O)c1ccc(OCC(=O)c2ccccc2)cc1	7.6µM	3.2µM	3.2µM	13µM	?
Cc1cc(C(=O)Nc2ccccc2C(=O)O)ccc1NC(=O)COc1cccc(C)c1C	6µM	0	0	-	0
Cc1nnc(NC(=O)c2oc3ccccc3c2C)s1	3µM	4µM	4.5µM	-	18µM
COc1ccc(C2CC(=O)C(C=NCCO)=C(O)C2)cc1 (centres undefined)	0	0	0	-	0
Cn1ncc2c(Nc3ccc(Cl)cc3)ncnc21	?	0	0	-	0
Cc1occc1C(=O)Nc1ccc2c(c1)CCC2	9.5µM	4µM	3.5µM	11µM	18µM
c1ccc(Nc2ncnc3c2oc2ccccc23)cc1	21µM	-	-	0	-
COc1ccc(/C=C/c2nnc(NC(=O)CSc3ccc(C)cc3)s2)cc1	?	0	?	-	0
CCCCn1c(N)c(N(CCOC)C(=O)CSc2nnc(C)n2-c2ccc(OC)cc2)c(=O)[nH]c1=O	0	0	0	-	0
CCOc1ccc(CCNC(=O)c2cc3c(=O)n(C)c4ccccc4c3n2C)cc1OCC	0	-	-	0	-
COc1ccc2cc(C#N)c(SCC(=O)Nc3nonc3C)nc2c1	0	0	0	-	0
COc1ccc(NC(=O)c2cnn(-c3ccccc3)c2C)cc1	3.8µM	0.4µM	2.5µM	-	?
O=C(Nc1nnc(C2CC2)s1)c1ccco1	?	3.2µM	?	0	?
C(=N\n1cnnc1)/c1ccc(-c2ccccc2)cc1	?	0	0	0	0
Clc1ccccc1CSc1nnc(-c2ccncc2)o1	16.9µM	?	?	10µM	0
O=C(c1cnccn1)N1CCC[C@@]2(CCN(c3ccncc3)C2)C1	-	-	-	0	-
N=C1SCC(=O)N1c1nc(-c2ccccc2)cs1	5.36µM	2µM	2.24µM	11.2µM	?
COc1ccc(C(=O)CN2C(=O)c3ccccc3S2(=O)=O)cc1	13.5µM	?	0	-	0
COc1ccc2nc(NC(=S)N(C)C)sc2c1	1.9µM	0.63µM	0.71µM	0	0.82µM
Cc1cc2nc(-c3ccc(SCC(=O)N4CCN(C(=O)c5ccco5)CC4)nc3)[nH]c2cc1C	0.477µM	3.55µM	3.55µM	7.94µM	0
COc1ccccc1NC(=O)CSc1nnc(-c2ccc(NC(C)=O)cc2)n1C	0	0	0	0	0
CCN1C(=S)SC(=O)C1=C1C=C(C)N(Cc2ccco2)C(C)=C1	3.4µM	0.63µM	1.4µM	?	2.6µM
CCOc1ccc(N(CC(=O)Nc2ccc(C)c(Cl)c2)S(C)(=O)=O)cc1	?	0	0	-	0
Cc1ccc(O)c(-c2cc(-c3cccc(Br)c3)n[nH]2)c1	12µM	4.5µM	?	-	23µM
SMILES	FLuc counter	Rab9 promoter act	NPC1 prom act	SMN2 splice enh	ELG1 genotox
CNc1cccc2c1C(=O)c1ccccc1C2=O	9.5µM	?	0	?	?
O=C(CNC(=O)C1CCCCC1)OCC(=O)c1ccc(Br)cc1	1.69µM	0	0	-	0
Cc1ccc(/C=C(\C#N)C(=O)NCc2ccco2)o1	0	0	0	0	?
COc1cc(/C=C2/C(=N)N3C(=NC2=O)SN=C3S(C)(=O)=O)ccc1OS(=O)(=O)c1ccccc1	0	0	0	-	0
COc1ccccc1NC(=O)c1ncn(-c2ccccc2)n1	?	-	-	11µM	-
Cc1c(C(=O)NCc2ccco2)sc2nc(-c3ccccc3)cn12	17µM	?	?	0	?
O=c1/c(=C/c2ccco2)sc2nc(-c3ccccc3Br)nn12	6.75µM	0	0	0	0
Brc1ccc2nc(N3CCN(c4ccccc4)CC3)sc2c1	?	1µM	1.8µM	3.2µM	2.3µM
COC(=O)N1CCC2(CCN(Cc3ccc(C#N)cc3)CC2)CC1	-	-	-	0	-
Cc1cccc(NC(=O)/C(C#N)=C/c2ccccc2O)n1	0.6µM	4µM	3.5µM	-	16µM
Cc1ccc(C(=O)/C=C/Nc2ccccc2C(N)=O)o1	5.36µM	-	-	11.2µM	-
CCCc1nn2c(=O)cc(COC(=O)c3ccc(NC(=O)c4cccs4)cc3)nc2s1	0	-	-	-	-
Cc1ccc(CNC(=O)CCSCc2ccccc2C)cc1	0	0	0	-	0
CCc1ccc2c(c1)C(c1ccc(N3CCOCC3)cc1)=NNC(c1ccncc1)=N2	0	0	0	0	0
CCOc1cc(C(=O)OCC(=O)c2cc(C)n(CC3CCCO3)c2C)ccc1OCC(=O)N1CCOCC1 (centres undefined)	?	0	0	-	0
C/C(=N\Nc1nc(C(C)(C)C)cs1)c1ccccc1	2.1µM	1.1µM	1.4µM	-	3.7µM
CCOC(=O)N1CCN(S(=O)(=O)N2CCCC(C(=O)NCc3cccc(OC)c3)C2)CC1 (centres undefined)	0	0	0	-	0
CCOC(=O)c1[nH]c(C)c(C(=O)Nc2ccccc2C)c1C	0	0	0	0	?
Nc1cc(N)cc(-c2nc3ccccc3[nH]2)c1	23.9µM	0	0	?	?
CSc1ccccc1NC(=O)c1noc2c1CCC2	?	0	0	0	15µM
COc1ccc(Cl)cc1NC(=O)CCNC(=O)OCc1ccccc1	0	0	0	0	0
COc1cc(/C=N/NC(=O)c2ccc(F)cc2)ccc1OC(=O)c1ccco1	?	0	0	0	0
COc1cc(/C=C(/C#N)c2nc(-c3cc4ccccc4oc3=O)cs2)cc([N+](=O)[O-])c1O	12µM	0	0	-	0
Nc1c(C(=O)Nc2ccc3c(c2)OCCO3)nnn1Cc1ccccc1Cl	?	2.2µM	2.8µM	-	0
Cc1ccnc(NC(=O)CCC(=O)N(CC(=O)NC(C)(C)C)c2ccc3c(c2)OCO3)c1	0	0	0	-	0
SMILES	FLuc counter	Rab9 promoter act	NPC1 prom act	SMN2 splice enh	ELG1 genotox
Cc1ccc(N=Cc2c(C)[nH]n(-c3nc4ccccc4[nH]3)c2=O)cc1	6.7µM	?	?	0	0
Cc1ccc(C)c(-c2cc(C(=O)NNC(=S)NCC(C)C)c3ccccc3n2)c1	?	0	0	-	0
Cc1cccc(OCC(=O)O/N=C(\N)c2ccccn2)c1C	9.53µM	?	?	?	?
Cn1ccnc1SCC(=O)c1cccc(C(F)(F)F)c1	17µM	4µM	2.8µM	-	?
Cc1ccc(S(=O)(=O)c2ccc(Cl)cc2)cc1S(=O)(=O)NC(C)C(=O)O (centres undefined)	0	0	0	0	0
c1ccc2c(c1)CCN(c1nc(CN3CCOCC3)nc3sc4c(c13)CCCC4)C2	0	0	0	?	0
COCCN(CCOC)C(=O)c1cc2c(=O)n3ccccc3nc2n1C	0	-	-	-	-
COc1ccc(N2CCN(S(=O)(=O)c3ccc(OC)c(-c4noc(C)n4)c3)CC2)cc1	0	-	-	-	-
CNC(=O)c1sc(-c2ccccc2)nc1C	?	0	0	0	?
O=C(Nc1nncs1)c1cc2c(s1)CCC2	6.75µM	2.82µM	?	?	?
S=c1nc(NCc2ccc3c(c2)OCO3)c2ccccc2[nH]1	0	0	0	-	0
CCc1nn2c(=O)cc(COC(=O)c3cccc(NC(=O)COc4ccccc4)c3)nc2s1	0	-	-	-	-
COc1cc(CN2CCc3ccccc3C2)ccc1O	0	0	0	-	?
O=C(/C=C/Sc1ccc(C(F)(F)F)cn1)c1ccccc1	0.536µM	0	0	-	0
Cc1ccc(S(=O)(=O)N2CCN(C(=O)CN3CCCSc4ccccc43)CC2)cc1	-	0	0	-	0

Compound activity as filed in PubChem.
